Source: PubChem BioAssay (National Center for Advancing Translational Sciences (NCATS))
Hits are enriched below; roughly 2.4% of the tested compounds scored in any of these assays.
Pol beta inh: DNA polymerase beta (human) inhibition. P06746. Pol beta primer extension/strand displacement, fluorescence kinetic. Potency, µM (top dose mostly 114 µM), hits mostly inhibitors. 340,000 compounds, 1.3% hits. AID 485314
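Pol beta (10 nM) was preincubated with compound for 15 min at room temperature. The reaction was then started with 50 nM substrate and read immediately and after a further 10 min at room temperature.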
Pol eta inh-1: DNA polymerase eta (human) inhibition. Potency, µM (highest dose often 114 µM), usual class: inhibitors. recombinant Pol eta, fluorescent DNA replication assay. 390,000 compounds, 1.2% hits. AID 588591
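Pol eta (10 nM) was preincubated with compounds for 15 min at room temperature, after which fluorescent replication substrate (50 nM final) was added to start the reaction. Fluorescence was read kinetically at 0 and 10 min.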
Pol kappa inh-1: inhibitors of human DNA polymerase kappa. Q9UBT6. purified Pol kappa, fluorescent DNA synthesis assay, 10 min. Potency, µM (series often up to 107 µM), actives largely listed as inhibitors. 400,000 compounds, 0.53% hits. AID 588579
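Kinetic fluorescence readout at 0 and 10 min followed reaction start with substrate at 50 nM final. Beforehand, enzyme (10 nM Pol kappa) stood 15 min with compound at room temperature; buffer-only wells were negative controls.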
WRN inhibitor: WRN helicase (human) inhibition. Q14191. WRN helicase unwinding, fluorescent forked duplex, kinetic. Potency, µM (titrated, usually from 114 µM), most hits filed as inhibitors. 360,000 compounds, 0.46% hits; also: nearly all actives have a fitted effect of over 55% in size
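WRN at 20 nM final was preincubated with compound for 15 min at room temperature; reaction started with 100 nM forked duplex oligonucleotide carrying fluorophore and quencher plus 2 mM ATP (final). Unwinding followed kinetically by red fluorescence (ex 525/em 598 nm).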
Pol iota inh: DNA polymerase iota (human) inhibition; Potency, µM (top dose mostly 115 µM), most hits filed as inhibitors; Pol iota fluorescent replication assay, 10 min; Q9UNA4; AID 588590; 390,000 compounds, 1% hits
Target sequence (Q9UNA4 whole entry, looked up): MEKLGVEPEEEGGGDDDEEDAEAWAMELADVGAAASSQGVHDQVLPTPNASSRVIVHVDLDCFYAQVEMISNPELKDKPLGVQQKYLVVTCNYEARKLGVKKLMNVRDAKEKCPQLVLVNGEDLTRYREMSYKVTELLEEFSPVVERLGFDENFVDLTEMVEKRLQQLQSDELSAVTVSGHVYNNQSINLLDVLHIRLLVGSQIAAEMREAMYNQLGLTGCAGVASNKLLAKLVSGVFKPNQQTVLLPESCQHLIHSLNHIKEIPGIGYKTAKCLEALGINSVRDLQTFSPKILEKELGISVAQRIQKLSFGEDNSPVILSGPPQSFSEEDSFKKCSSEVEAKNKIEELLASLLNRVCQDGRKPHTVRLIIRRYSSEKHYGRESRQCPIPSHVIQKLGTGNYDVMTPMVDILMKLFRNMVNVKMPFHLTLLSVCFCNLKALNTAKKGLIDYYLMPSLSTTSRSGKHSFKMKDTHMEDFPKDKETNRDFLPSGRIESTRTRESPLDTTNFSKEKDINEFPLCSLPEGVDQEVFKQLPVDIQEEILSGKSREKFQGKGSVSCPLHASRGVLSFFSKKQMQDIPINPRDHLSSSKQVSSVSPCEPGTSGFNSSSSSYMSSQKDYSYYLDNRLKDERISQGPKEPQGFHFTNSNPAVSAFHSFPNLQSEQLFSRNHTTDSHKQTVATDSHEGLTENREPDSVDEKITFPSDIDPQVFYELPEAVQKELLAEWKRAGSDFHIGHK
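Pol iota at 10 nM preincubated 15 min with compounds at room temperature; reaction started with fluorescent substrate, 50 nM final. Fluorescence read kinetically at 0 and 10 min; buffer-only wells as negative control.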
FEN1 inh: inhibitors of human flap endonuclease 1; P39748; Recombinant FEN1 flap cleavage, fluorescence, 15 min; Potency, µM (series often up to 114 µM), most hits filed as inhibitors; 390,000 compounds, 0.35% hits; AID 588795; also: nearly all actives have a fitted effect of over 65% in size
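Quantitative HTS format: each compound was titrated, incubated with 10 nM nuclease for 15 min at room temperature, then challenged with flap substrate at 50 nM final. Signal change over 15 min gave concentration–effect curves.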
Pol kappa inh-2: Pol kappa (human) inhibition, cherry-pick confirmation. AID 720501. 920 compounds, 76% hits. Potency, µM, usual class: inhibitors. shares compounds with Pol eta inh-1. purified Pol-kappa, fluorescent strand-displacement substrate
Pol eta inh-2: confirmation of human DNA polymerase eta inhibitors; shares compounds with Pol eta inh-1; Pol eta primer extension, TAMRA/BHQ fluorescence, 10 min; Potency, µM, actives largely listed as inhibitors; 2,600 compounds, 64% hits
Of the large screens only hits and unclear results are named; the others gave an inactive call (follow-up assays come after a bar, where shown). Calls follow the shape of the dose curve; as a rule, active = well fitted curve in the direction sought with a large enough effect; inconclusive = small, poorly fitted or top-dose-only effect, or another doubt; inactive = no such curve, though single readings can be large; an effect the other way counts as inactive or inconclusive.

O=C(O)c1cc(-c2ccc(-c3c(-c4ccc5c(c4)OCO5)noc3-c3ccsc3)cc2)nc2ccccc12	Pol eta inh-1 79µM, WRN inhibitor inconclusive, Pol iota inh inconclusive | Pol kappa inh-2 inconclusive
O=C(Oc1ccccc1F)c1ccc2c(=O)n3c(nc2c1)CCC3	Pol eta inh-1 inconclusive, Pol iota inh inconclusive (no result: Pol beta inh) | Pol eta inh-2 67
COc1cccc(Cn2c(=O)c(-c3cccc(Cl)c3)nc3cncnc32)c1	none (no result: Pol beta inh, Pol eta inh-1, WRN inhibitor, Pol iota inh, FEN1 inh)
O=C(O)c1ccccc1C1=Nc2ccc(O)cc2Oc2cc(O)ccc21	Pol beta inh 50.1µM, Pol eta inh-1 inconclusive, WRN inhibitor inconclusive, Pol iota inh 39.8µM | Pol kappa inh-2 inconclusive
CC(Cc1c[nH]c2ccccc12)C(=O)NCc1ccco1 (stereo not drawn)	Pol beta inh 32µM, Pol eta inh-1 20µM, Pol kappa inh-1 inconclusive, Pol iota inh inconclusive | Pol kappa inh-2 42 | Pol eta inh-2 30
Cc1cccc(-n2c3nc(=O)[nH]c(=O)c-3cc3cc([N+](=O)[O-])ccc32)c1	Pol eta inh-1 20µM, Pol iota inh inconclusive, FEN1 inh inconclusive | Pol eta inh-2 48
C=CCN(CC=C)S(=O)(=O)c1ncn[nH]1	Pol beta inh inconclusive, Pol eta inh-1 8.91µM, Pol kappa inh-1 inconclusive, Pol iota inh inconclusive | Pol eta inh-2 inconclusive
COc1c(CC=C(C)C)cc(C2CC(=O)c3c(O)cc(O)cc3O2)cc1CC=C(C)C (stereo not drawn)	FEN1 inh inconclusive
Cc1cc(-c2ccc(C)c(S(=O)(=O)Nc3ccccc3C(F)(F)F)c2)on1	Pol beta inh inconclusive (no result: WRN inhibitor)
O=C(O)c1ccccc1C(=O)Nc1cccc([N+](=O)[O-])c1	none
CC(=O)Nc1ccc(NC(=O)CSc2ncnc3sc(C)c(C)c23)cc1	none
CCN(CC)c1ccc(NC(=O)CSc2ccsc2[N+](=O)[O-])c(C)c1	Pol beta inh 25µM, Pol eta inh-1 45µM, Pol kappa inh-1 inconclusive, WRN inhibitor inconclusive, Pol iota inh inconclusive | Pol kappa inh-2 60 | Pol eta inh-2 inconclusive
COc1cc(CCc2ccccc2)c(C(=O)O)c(O)c1C/C=C(/C)CCC=C(C)C	Pol eta inh-1 31.6µM, Pol kappa inh-1 79.4µM, WRN inhibitor inconclusive, Pol iota inh inconclusive, FEN1 inh inconclusive (no result: Pol beta inh) | Pol kappa inh-2 inconclusive | Pol eta inh-2 84.9
Clc1ccccc1-c1ccc2ncnc(NC3CCNCC3)c2c1	none (no result: Pol beta inh, Pol eta inh-1, WRN inhibitor, Pol iota inh, FEN1 inh)
COc1ccccc1C(O)c1nccn1Cc1ccccc1 (stereo not drawn)	none (no result: Pol beta inh, Pol eta inh-1, WRN inhibitor)
COc1cc(CNC(=O)c2ccc3c(c2)c(C)c(C)n3Cc2cccc(C)c2)cc(OC)c1OC	none (no result: WRN inhibitor)
CC(C)C(NC(=O)/C(=C\c1ccco1)NC(=O)c1ccco1)C(=O)O (stereo not drawn)	Pol beta inh 22.4µM, Pol eta inh-1 20µM, Pol kappa inh-1 inconclusive | Pol kappa inh-2 inconclusive
O=C(O)COc1cccc2c1CCC=C2CCO/N=C(\c1ccccc1)c1cccnc1	none (no result: Pol beta inh, Pol eta inh-1, WRN inhibitor, Pol iota inh, FEN1 inh)
CC#CCCCC(=O)Nc1cccc(C(=O)O)c1	Pol eta inh-1 14.1µM, Pol kappa inh-1 inconclusive, Pol iota inh inconclusive | Pol eta inh-2 inconclusive
Cc1ccc(/C=C2/SC(=S)N(C3CCCCC3)C2=O)o1	none
CCOC(=O)c1nn(-c2ccccc2)c(=O)c2c(N)scc12	Pol eta inh-1 inconclusive, WRN inhibitor inconclusive, Pol iota inh inconclusive
COc1cc(/C=C/C(=O)O)cc(S(=O)(=O)Nc2ccccc2C(=O)NCc2ccco2)c1OC	Pol eta inh-1 22.4µM, Pol kappa inh-1 inconclusive, Pol iota inh inconclusive (no result: Pol beta inh) | Pol eta inh-2 inconclusive
CCCCC[C@H](O)C/C=C1/C(=O)C=C[C@@H]1C/C=C\CCCC(=O)O	none (no result: Pol beta inh, Pol eta inh-1, WRN inhibitor, Pol iota inh, FEN1 inh)
CCNC(=O)c1ccc2nc(-c3ccccc3)c(-c3ccccc3)nc2c1	none (no result: Pol beta inh, Pol eta inh-1, WRN inhibitor)
CCN(CC)c1ccc(/C=C/c2nccc3ccccc23)cc1	FEN1 inh inconclusive (no result: Pol beta inh, Pol eta inh-1, WRN inhibitor)
CC(C)(C)c1ccc(S(=O)(=O)/C=C\C#N)cc1	none (no result: Pol beta inh, Pol eta inh-1, WRN inhibitor, Pol iota inh, FEN1 inh)
CCCC1OC2C[C@@H]3[C@H]4CCC5=CC(=O)C=C[C@]5(C)[C@H]4C(O)C[C@]3(C)[C@]2(C(=O)CO)O1 (stereo partly drawn)	none (no result: Pol beta inh, Pol eta inh-1, WRN inhibitor)
O=C(O)c1cccc(Cn2c(Cl)c(/C=N/Nc3ccccc3)sc2=O)c1	Pol eta inh-1 45µM, Pol kappa inh-1 inconclusive, Pol iota inh inconclusive | Pol eta inh-2 inconclusive
O=C(/C=C/c1ccco1)c1ccc(NC(=O)C23CC4CC(CC(C4)C2)C3)cc1	Pol beta inh 7.1µM, Pol eta inh-1 10µM, Pol kappa inh-1 inconclusive, WRN inhibitor inconclusive, Pol iota inh inconclusive, FEN1 inh inconclusive | Pol eta inh-2 inconclusive
O=C1C=C(Nc2ccc(F)cc2)c2ccccc2C1=O	Pol eta inh-1 inconclusive (no result: Pol beta inh)
Cc1ccc(NC(=O)CSc2nc(-c3ccc(C(C)(C)C)cc3)nc3cc(=O)[nH]n23)cc1C	Pol beta inh inconclusive (no result: WRN inhibitor)
COC(=O)CN1C(=O)[C@@H]2[C@H](C1=O)[C@@H]1CC(C(=O)OC)=C[C@@H](C(=O)OC)C3C1=C(C(=O)C31CCCCC1)[C@@H]2C (stereo partly drawn)	none (no result: Pol beta inh, Pol eta inh-1, WRN inhibitor)
CCOC(=O)NCCOc1ccc(Oc2ccccc2)cc1	none (no result: Pol beta inh, Pol eta inh-1, WRN inhibitor, Pol iota inh, FEN1 inh)
Cc1cc2nc(-c3ccc(SCc4ccc(C(=O)O)cc4)nc3)[nH]c2cc1C	Pol beta inh 22.4µM, Pol eta inh-1 28.2µM, WRN inhibitor inconclusive, Pol iota inh inconclusive, FEN1 inh inconclusive | Pol eta inh-2 37.9
CCOc1ccc(-n2c(=O)c3ccccc3c3ccccc3c2=O)cc1	WRN inhibitor inconclusive
NC(=O)[C@@H]1CCNc2c(I)cc([N+](=O)[O-])cc2C(=O)N[C@@H](CO)C(=O)N[C@@H](Cc2ccc(O)cc2)C(=O)N1	none (no result: Pol eta inh-1, Pol kappa inh-1, WRN inhibitor, Pol iota inh, FEN1 inh)
Cc1ccc2c(c1)C1(C=CC(=O)C=C1)CC(=O)N2C	none (no result: Pol beta inh, Pol eta inh-1, WRN inhibitor)
